High-throughput results from PubChem BioAssay.
TDP1 inh = blocks human tyrosyl-DNA phosphodiesterase 1. Q9NUW8. recombinant TDP1, AlphaScreen DNA substrate cleavage. Potency, µM (highest dose often 130 µM), without a hit: at the highest dose activity change, negative = inhibition, usual class: inhibitors. 350,000 compounds, 0.28% hits. AID 485290; note: nearly all actives have a fitted effect of over 40% in size
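E. coli-derived human Tdp1, 1 nM final. Cpd preinc 15 min RT; substrate 15 nM final, 5 min RT; AS bead mix 10 ug/ml final, 10 min RT. Signal loss = tyrosine-FITC cleavage. No-enzyme wells = max signal.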
RORgamma inh = inhibitors of mouse ROR gamma transcriptional activity. Drosophila S2 Gal4-RORgamma UAS-luciferase reporter, 20 h. P51450. Potency, µM (titrated, usually from 53.6 µM), without a hit: top-dose activity change, negative = inhibition, hits mostly inhibitors. 310,000 compounds, 5.4% hits. AID 2551; note: nearly all actives have a fitted effect of over 60% in size
Target sequence (P51450 whole entry, looked up, the tested form may be a part): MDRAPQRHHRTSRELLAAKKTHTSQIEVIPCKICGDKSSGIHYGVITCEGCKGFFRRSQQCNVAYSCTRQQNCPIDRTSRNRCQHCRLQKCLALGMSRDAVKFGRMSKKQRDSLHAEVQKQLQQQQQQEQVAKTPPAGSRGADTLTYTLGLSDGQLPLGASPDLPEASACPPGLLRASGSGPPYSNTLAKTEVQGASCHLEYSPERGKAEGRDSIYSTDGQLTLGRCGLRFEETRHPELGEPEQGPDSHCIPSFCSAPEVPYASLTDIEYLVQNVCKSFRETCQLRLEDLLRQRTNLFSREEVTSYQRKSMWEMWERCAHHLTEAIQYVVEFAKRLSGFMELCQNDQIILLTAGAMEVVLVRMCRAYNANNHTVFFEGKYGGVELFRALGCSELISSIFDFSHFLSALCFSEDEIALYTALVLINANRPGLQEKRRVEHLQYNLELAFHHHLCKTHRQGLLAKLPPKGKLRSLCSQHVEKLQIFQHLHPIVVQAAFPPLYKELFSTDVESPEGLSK
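Using a luciferase readout, inhibitors were identified by reduced reporter activity in Drosophila cells coexpressing a copper-inducible Gal4–ROR gamma fusion and UAS-driven Photinus luciferase, incubated 20 hr after 700 uM copper sulfate.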
Gal4-VP16 FLuc = inhibits Gal4-VP16 luciferase reporter, ROR gamma counter-screen | AID 2546 | 310,000 compounds, 3.5% hits | Potency, µM (highest dose often 53.6 µM), for inactives: top-dose activity, negative = inhibition, usual class: inhibitors | Drosophila S2 Gal4-VP16 UAS-luciferase, luminescence, 20 h;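 note: Gal4-VP16 expression switched on by copper sulfate through the metallothionein promoter; nearly all actives have a fitted effect of over 50% in size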
DT40 TDP1 no CPT = qHTS for Inhibitors of human tyrosyl-DNA phosphodiesterase 1 (TDP1): qHTS in cells in absence of CPT. 420,000 compounds, 15% hits. Potency, µM (titrated, usually from 46.2 µM), for inactives: at the top dose activity change, negative = growth inhibition, hits mostly inhibitors. DT40 Tdp1-/- hTDP1 cells, no CPT, ATP luminescence, 48 h; note: nearly all actives have a fitted effect of over 55% in size
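Stably hTDP1-transfected Tdp1-null chicken DT40 cells were treated with library compounds minus camptothecin and grown for at least 48 hr at 37 °C, after which cellular ATP was quantified by luminescence.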
TDP1 cell CPT = DT40-hTDP1 cell growth loss with CPT. chicken DT40 Tdp1-/-;hTDP1 cells + 20 nM CPT, ATP luminescence, 48 h. Potency, µM (top dose mostly 46.2 µM), for inactives: at the top dose activity change, negative = growth inhibition, actives largely listed as inhibitors. 420,000 compounds, 12% hits. AID 686979; note: nearly all actives have a fitted effect of over 55% in size
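Cell growth measured by CellTiter-Glo luminescence after a minimum 48 h, 37 C compound exposure with 20 nM CPT in Tdp1-knockout DT40 cells stably expressing hTDP1, seeded 400/well; qHTS titration format.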
* hit, by the source's call; ? = inconclusive; . = no result shown; [ ] = dose if it differs, or a comment. Compounds with a hit are over-represented: about 19% of the library has one in this group of screens. Calls come from the whole dose curve; as a rule, active = well fitted curve in the direction sought with a large enough effect; inconclusive = small, poorly fitted or top-dose-only effect, or another doubt; inactive = no such curve, though single readings can be large; an effect the other way counts as inactive or inconclusive. % is set by controls: 0 for no effect and ±100 for the full control effect; potency is the fitted concentration of half-maximal effect.

SMILES	TDP1 inh	RORgamma inh	Gal4-VP16 FLuc	DT40 TDP1 no CPT	TDP1 cell CPT
CCOc1ccccc1Nc1cc(-c2ccccc2)nc(C)n1	-13%	.	.	?	?
Cc1noc(C)c1COC(=O)CCN1c2ccccc2Sc2ccccc21	4%	33%	0%	21µM*	?
C=CC[N+]1(CC#Cc2ccccc2)CCCC1	0%	4%	-1%	?	?
CN(C)c1ncc(S(=O)(=O)c2ccccc2)c(=O)[nH]1	.	-3%	-1%	-4%	-15%
COC(=O)C1(Cc2cc(-c3ccc(OC)cc3OC)no2)CCN(C(=O)OC(C)(C)C)CC1	.	29%	-1%	21µM*	?
O=C(Nc1ccc2nc(N3CCOCC3)sc2c1)c1ccccc1	2%	.	.	0%	-19%
COc1ccc(Br)cc1C(=O)N/N=C/c1cccnc1	.	9%	-1%	12%	12%
CC(C)COc1cccc(-c2cc(C(=O)Nc3ccon3)c3ccccc3n2)c1	4%	?	28µM*	10µM*	16µM*
COc1cc(C(=O)n2nc(C)cc2C)cc(OC)c1OC	-2%	9%	4%	11%	0%
Cc1ccc(COn2c(-c3ccc(Cl)cc3)nc3ccc([N+](=O)[O-])cc32)cc1	2%	24%	-4%	?	?
NC(Cc1ccc(C(F)(F)F)cc1)c1csc(Nc2cc(NCc3ccco3)ncn2)n1 (configuration not stated)	.	.	.	16µM*	21µM*
C/C(=N\NC(=O)c1ccccc1-n1cccc1)c1ccccn1	.	.	.	1.8µM*	2.1µM*
COc1ccccc1C1CN(Cc2ccc(Sc3nncn3C)o2)Cc2ccccc2O1 (configuration not stated)	.	.	.	16µM*	-10%[9.04 µM]
COCC(=O)Nc1cc(Cl)ccc1C	-5%	?	2%	3%	19%
CCCSc1nc2sc3c(c2c(=O)[nH]1)CC(C)(CC)OC3 (configuration not stated)	.	0%	-8%	?	-17%
CN(C)CCCNC(=O)/C(=C\c1ccc(-c2ccc(Br)cc2)o1)NC(=O)c1ccccc1	8%	?	?	12µM*	3.7µM*
CCOC(=O)C1=C(C)N(CC)C(=S)NC1c1ccccc1OC(F)F (configuration not stated)	-3%	2µM*	?	-9%	28%
COc1ccc(S(=O)(=O)N2CCCCC2c2cc(C(=O)NCc3cccnc3)no2)cc1 (configuration not stated)	.	.	.	?	29µM*
Cn1ccc2c(-c3ccc(F)cc3F)cc3c(c21)C1CCC3C1 (configuration not stated)	.	.	.	?	-22%
CC1=C(C(=O)Nc2cc(Cl)ccc2C)C(c2cccs2)n2ncnc2N1 (configuration not stated)	-3%	.	.	?	-25%
CCOc1ccc(C(=O)NCCn2cc(SCC(=O)Nc3ccc4c(c3)OCCO4)c3ccccc32)cc1	10%	.	.	?	?
Cc1ccc2c(c1)C(=O)C(=O)N2Cc1ccc(Cl)cc1	4%	.	.	0.92µM*	0.73µM*
COc1ccc2c(c1)c1c(c(=O)n(-c3ccc(C)cc3)c(=O)n1CC(=O)NCc1ccc(C)cc1)n2C	0%	.	.	6.5µM*	7.3µM*
CCn1c(=O)c(CCC(=O)NCC2CCCO2)c(C)c2c(C)nn(-c3ccccc3)c21 (configuration not stated)	4%	18%	4%	?	16µM*
O=C(Nc1cccc(C(F)(F)F)c1)N1CCN(C(=O)Nc2cccc(C(F)(F)F)c2)CC1	-2%	28%	-6%	-9%	-10%
SMILES	TDP1 inh	RORgamma inh	Gal4-VP16 FLuc	DT40 TDP1 no CPT	TDP1 cell CPT
CCn1c(NCc2ccc(OC)c(OC)c2)nc2ccccc21	2%	.	.	9.2µM*	?
c1ccc(CCC2CCCCN2Cc2nc(-c3ccc4c(c3)OCO4)no2)nc1 (configuration not stated)	.	-1%	19%	21µM*	16µM*
CCN1CCN(c2cc(N3CCN(C(=O)c4ccco4)CC3)c3c4c(onc24)-c2ccccc2C3=O)CC1	9%	-19%	-21%	9.2µM*	7.3µM*
O=C(CC1CCCCC1)N1CCCC(c2nc(-c3ccc(S(=O)(=O)N4CCCC4)cc3)no2)C1 (configuration not stated)	1%	11%	2%	16µM*	23µM*
COc1ccc(Cl)cc1NC(=O)NCCN1CCCCC1	-3%	-10%	-9%	-10%	-1%
CCC(=O)Nc1nc2ccc(NC(C)=O)cc2s1	-2%	8%	14%	-1%	-8%
CCN1CCN(Cc2ccc(NC(=O)c3cc(NC(=O)c4cc(-c5ccc(OC)cc5)n[nH]4)cc(OC)c3)cc2C(F)(F)F)CC1	6%	?	?	4.6µM*	?
C[n+]1c(/C=C/c2ccc3c(c2)OCO3)ccc2ccccc21	4%	-24%	-10%	2%	13%
Cc1ccc(CN2C(=O)N(c3ccc(C)c(Cl)c3)S(=O)(=O)c3ccccc32)cc1	7%	.	.	?	?
COc1ccc(-n2cc(CN(C)C3CCOCC3)c(-c3cccc(F)c3)n2)cc1	3%	-6%	1%	18µM*	?
C[C@@H](C(=O)NCCc1c[nH]c2ccccc12)[C@H]1C[C@]1(C)[C@H](NC(=O)OCc1ccccc1)c1ccccc1	8%	138%	-13%	16µM*	6.5µM*
NC(c1csc(NC(=O)Nc2ccccc2Cl)n1)C1CCCCC1 (configuration not stated)	.	.	.	16µM*	23µM*
COc1ccccc1Nc1cc(C(=O)NCc2cccs2)c2ccccc2n1	0%	.	.	?	26µM*
CCCCC[C@H](O)/C=C/[C@H]1CCC(=O)[C@@H]1CCCCCCC(=O)N1CCCCC1CO (some centres not stated)	.	0%	-9%	15µM*	23µM*
CCOc1ccc(NCc2cccn2-c2nnc(N3CCC(C(=O)NCc4ccccc4Cl)CC3)s2)cc1	4%	.	.	12µM*	-91%
Cc1cc(C(=O)N/N=C/c2ccc(Cl)c([N+](=O)[O-])c2)c(C)n1-c1ccc(F)cc1	11%	?	-10%	15µM*	23µM*
CCOC(=O)N1CCN(C(=O)CCc2c(C)nc3c(c(C)nn3-c3ccc(C)c(C)c3)c2C)CC1	5%	7%	-2%	16µM*	?
CCOC(=O)Cn1c(=O)n(-c2ccccc2OC)c2nc(-c3ccccc3C)nc(C(N)=O)c21	4%	.	.	.	.
N/C(=N\OC(=O)c1cccc2ccccc12)c1ccccn1	.	?	-16%	?	?
COc1ccccc1N(CC(=O)NC(C)(C)C)C(=O)C1CSC(=O)C1 (configuration not stated)	-2%	?	0%	2%	1%
O=C(CN1CCN(c2ccc(F)cc2)CC1)Nc1ccccc1C(=O)NCCc1ccccc1	5%	.	.	16µM*	?
